PubChem BioAssay (NCI)
About 79,000 compounds went through this panel and 15% of them were active in at least one assay; those are over-represented in the sample as a whole. The source made the active and inactive calls. No stated cut-off is given here; in the data, active means growth inhibition above about 70%; inactive means the rest.

Columns and labels:
[1] = NCI Yeast Anticancer Drug Screen. Data for the rad52 strain (AID 147);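 further: 0% = growth of vehicle-treated control cultures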; conditions: S. cerevisiae rad52 mutant growth inhibition, active compounds read high
Outline: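 Read-out: growth inhibition versus vehicle-treated controls. Cells were a DNA repair-deficient yeast strain treated with compounds.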

[2] = NCI Yeast Anticancer Drug Screen. Data for the wt1 strain (AID 149);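 further: 0% = growth of vehicle-treated wt1 cultures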; conditions: S. cerevisiae wt1 strain (SPY 50644) growth inhibition, active compounds read high
Outline: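 wt1 yeast, compound-treated; % growth inhibition vs vehicle control.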

[3] = NCI Yeast Anticancer Drug Screen. Data for the rad50EPP+ strain (AID 151);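 further: 0% = growth of vehicle-treated control cultures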; conditions: S. cerevisiae rad50 mutant strain, active compounds read high
Outline: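 Growth inhibition read against vehicle controls in rad50EPP+ yeast, a strain altered in DNA damage repair, after compound exposure.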

[4] = NCI Yeast Anticancer Drug Screen. Data for the mgt1 strain (AID 153); conditions: S. cerevisiae mgt1 mutant growth inhibition, active compounds read high
Outline: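 mgt1 yeast grown with test compound; read-out is growth inhibition versus vehicle-treated cultures.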

[5] = NCI Yeast Anticancer Drug Screen. Data for the rad50 strain (AID 155);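 further: 0% = growth of vehicle-only cultures of the same strain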; conditions: S. cerevisiae rad50 strain growth inhibition, active compounds read high
Outline: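 Genetically altered yeast (DNA repair pathway); compound treatment; growth inhibition vs vehicle ctrl.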

[6] = NCI Yeast Anticancer Drug Screen. Data for the mec2-1 strain (AID 157); conditions: S. cerevisiae mec2-1 strain, active compounds read high
Outline: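 Yeast mec2-1 mutant treated with compound. Readout: growth inhibition vs vehicle controls.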

[7] = NCI Yeast Anticancer Drug Screen. Data for the rad14 strain (AID 159);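 further: 0% = growth of vehicle-treated control cultures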; conditions: S. cerevisiae rad14 strain growth inhibition, active compounds read high
Outline: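 Test compounds were applied to a repair-deficient yeast strain. Its growth was then compared with that of cultures given vehicle alone, and inhibition was expressed relative to those controls.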

[8] = NCI Yeast Anticancer Drug Screen. Data for the sgs1 mgt1 strain (AID 161);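 further: 0% = growth of cultures given vehicle only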; conditions: S. cerevisiae sgs1 mgt1 strain, active compounds read high
Outline: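 Inhibition of yeast growth, normalised to vehicle-treated controls, is reported for a strain bearing genetic alterations in DNA damage repair.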

[9] = NCI Yeast Anticancer Drug Screen. Data for the CLN2oe strain (AID 163);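 further: 0% = growth of vehicle-only control cultures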; conditions: S. cerevisiae CLN2oe strain, active compounds read high
Outline: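 Read-out: yeast growth inhibition, expressed relative to vehicle-only controls. The strain bears an engineered cell-cycle alteration.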

[10] = NCI Yeast Anticancer Drug Screen. Data for the cln2 rad14 strain (AID 165);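 further: 0% = growth equal to vehicle treated cultures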; conditions: S. cerevisiae cln2 rad14 strain, active compounds read high
Outline: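 cln2 rad14 yeast strain; compound exposure; growth inhibition read vs vehicle controls.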

[11] = NCI Yeast Anticancer Drug Screen. Data for the bub3 strain (AID 167); conditions: S. cerevisiae bub3 mutant strain, active compounds read high
Outline: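 Yeast carrying a defined mutation is treated with each compound, and growth is compared with that of vehicle-exposed cells to give inhibition.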

[12] = NCI Yeast Anticancer Drug Screen. Data for the wt2 strain (AID 169);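 further: 0% = growth of vehicle-treated yeast cultures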; conditions: S. cerevisiae wt2 strain growth inhibition, active compounds read high
Outline: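 Read-out: growth inhibition versus vehicle-treated control cultures after compound exposure of the yeast strain.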

[13] = NCI Yeast Anticancer Drug Screen. Data for the mlh1 strain (AID 171);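 further: 0% = growth of vehicle-treated control cultures of the same strain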; conditions: S. cerevisiae mlh1 strain growth inhibition, active compounds read high
Outline: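 Read-out: growth inhibition versus vehicle controls. Strain: engineered yeast with a defined DNA repair or cell cycle defect, compound-treated.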

[14] = NCI Yeast Anticancer Drug Screen. Data for the sgs1 strain (AID 173);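 further: 0% = growth of vehicle-only control cultures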; conditions: S. cerevisiae sgs1 mutant, active compounds read high
Outline: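 Read-out: yeast growth inhibition relative to vehicle controls, following compound exposure of a strain with a defined DNA repair/cell cycle alteration.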

[15] = NCI Yeast Anticancer Drug Screen. Data for the mlh1 rad18 strain (AID 175); conditions: S. cerevisiae mlh1 rad18 strain growth inhibition, active compounds read high
Outline: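 Yeast w/ defined DNA-repair lesions; compound exposure; growth vs vehicle controls → % inhibition.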

[16] = NCI Yeast Anticancer Drug Screen. Data for the rad18 strain (AID 177); conditions: S. cerevisiae rad18 mutant growth inhibition, active compounds read high
Outline: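 Readout: growth inhibition vs vehicle controls. Cells: genetically altered yeast strain, DNA repair defect.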

[17] = at 5.0 µM (retest, dose inferred, filed as 0.5)
[18] = at 50.0 µM (retest, dose inferred, filed as 5.0)

Measured: growth inhibition

NC(=O)NN=C(CS)CS
active: [1]; at 100.0 µM 88% | [5]; at 100.0 µM 89% | [7]; at 100.0 µM 97% | [8]; at 50.0 µM 75% | [14]; at 100.0 µM 89% | [15]; at 50.0 µM 84.8% | [16]; at 100.0 µM 95%
inactive: [1]; at 1.2 µM -1% | [1]; at 3.7 µM 4% | [1]; at 11.0 µM 19% | [1]; at 33.0 µM 50% | [2]; at 1.2 µM -1% | [2]; at 3.7 µM -2% | [2]; at 11.0 µM -1% | [2]; at 33.0 µM 17% | [2]; at 100.0 µM 33% | [3]; at 1.2 µM -2% | [3]; at 3.7 µM -1% | [3]; at 11.0 µM -5% | [3]; at 33.0 µM 6% | [3]; at 100.0 µM 29% | [4]; at 1.2 µM -1% | [4]; at 3.7 µM 0% | [4]; at 11.0 µM 2% | [4]; at 33.0 µM 12% | [4]; at 100.0 µM 66% | [5]; at 1.2 µM 1% | [5]; at 3.7 µM 30% | [5]; [17] 4% | [5]; at 11.0 µM 31% | [5]; at 33.0 µM 44% | [5]; [18] 57% | [5]; at 50.0 µM 63.8% | [6]; at 1.2 µM 0% | [6]; at 3.7 µM 0% | [6]; [17] 1% | [6]; at 11.0 µM 6% | [6]; at 33.0 µM 24% | [6]; [18] 28% | [6]; at 50.0 µM 48.5% | [6]; at 100.0 µM 60% | [7]; at 1.2 µM -2% | [7]; at 3.7 µM 0% | [7]; at 11.0 µM 6% | [7]; at 33.0 µM 30% | [8]; [17] 2% | [8]; [18] 32% | [9]; at 1.2 µM -9% | [9]; at 3.7 µM -11% | [9]; at 11.0 µM -10% | [9]; at 33.0 µM 0% | [9]; at 100.0 µM 11% | [10]; [17] -22% | [10]; [18] 9% | [10]; at 50.0 µM -11.9% | [11]; at 1.2 µM 0% | [11]; at 3.7 µM -7% | [11]; [17] -3% | [11]; at 11.0 µM 3% | [11]; at 33.0 µM 14% | [11]; [18] 15% | [11]; at 50.0 µM 27.4% | [11]; at 100.0 µM 56% | [12]; at 1.2 µM 0% | [12]; at 3.7 µM 8% | [12]; at 11.0 µM 2% | [12]; at 33.0 µM 10% | [12]; at 100.0 µM 46% | [13]; at 1.2 µM 0% | [13]; at 3.7 µM -1% | [13]; at 11.0 µM 3% | [13]; at 33.0 µM 14% | [13]; at 100.0 µM 60% | [14]; at 1.2 µM 0% | [14]; at 3.7 µM 5% | [14]; at 11.0 µM 18% | [14]; at 33.0 µM 49% | [15]; [17] 5% | [15]; [18] 47% | [16]; at 1.2 µM -1% | [16]; at 3.7 µM 6% | [16]; at 11.0 µM 19% | [16]; at 33.0 µM 61%

Clc1cccc(C(Nc2nncs2)Nc2nncs2)c1Cl
inactive: [1]; at 1.2 µM -1% | [1]; at 3.7 µM 2% | [1]; at 11.0 µM 9% | [1]; at 33.0 µM 28% | [2]; at 1.2 µM -2% | [2]; at 3.7 µM -1% | [2]; at 11.0 µM 0% | [2]; at 33.0 µM 11% | [2]; at 100.0 µM 34% | [3]; at 1.2 µM -1% | [3]; at 3.7 µM 4% | [3]; at 11.0 µM 14% | [3]; at 33.0 µM 47% | [4]; at 1.2 µM 0% | [4]; at 3.7 µM 0% | [4]; at 11.0 µM 0% | [4]; at 33.0 µM 12% | [4]; at 100.0 µM 49% | [5]; at 1.2 µM 4% | [5]; at 3.7 µM 48% | [5]; [17] 0% | [5]; at 11.0 µM 22% | [5]; at 33.0 µM 42% | [5]; [18] 37% | [5]; at 50.0 µM 51.1% | [6]; at 1.2 µM -1% | [6]; at 3.7 µM 4% | [6]; [17] 1% | [6]; at 11.0 µM 7% | [6]; at 33.0 µM 19% | [6]; [18] 29% | [6]; at 50.0 µM 20.7% | [6]; at 100.0 µM 51% | [7]; at 1.2 µM -2% | [7]; at 3.7 µM -2% | [7]; at 11.0 µM 2% | [7]; at 33.0 µM 19% | [8]; [17] 1% | [8]; [18] 50% | [8]; at 50.0 µM 66.5% | [9]; at 1.2 µM -1% | [9]; at 3.7 µM -2% | [9]; at 11.0 µM -1% | [9]; at 33.0 µM 9% | [9]; at 100.0 µM 34% | [10]; [17] -3% | [10]; [18] 25% | [10]; at 50.0 µM -2.6% | [11]; at 1.2 µM 0% | [11]; at 3.7 µM 0% | [11]; [17] -6% | [11]; at 11.0 µM 0% | [11]; at 33.0 µM 12% | [11]; [18] 14% | [11]; at 50.0 µM -20.6% | [12]; at 1.2 µM -2% | [12]; at 3.7 µM 8% | [12]; at 11.0 µM 1% | [12]; at 33.0 µM 19% | [12]; at 100.0 µM 54% | [13]; at 1.2 µM -1% | [13]; at 3.7 µM 0% | [13]; at 11.0 µM 3% | [13]; at 33.0 µM 16% | [13]; at 100.0 µM 49% | [14]; at 1.2 µM -1% | [14]; at 3.7 µM 3% | [14]; at 11.0 µM 16% | [14]; at 33.0 µM 51% | [15]; [17] 3% | [15]; [18] 57% | [15]; at 50.0 µM 55.3% | [16]; at 1.2 µM -4% | [16]; at 3.7 µM 6% | [16]; at 11.0 µM 14% | [16]; at 33.0 µM 42%
active: [1]; at 100.0 µM 70% | [3]; at 100.0 µM 92% | [5]; at 100.0 µM 83% | [7]; at 100.0 µM 71% | [11]; at 100.0 µM 77% | [14]; at 100.0 µM 86% | [16]; at 100.0 µM 87%
